TGFb SMAD3 inh = TGF-b pathway inhibition. HepG2 CAGA-GFP TGF-b/SMAD3 reporter, GFP fluorescence, 18 h; TGF-beta stimulated, 500 pg/mL final. AID 588855. hit rate 1.2% among 410,000. Potency, µM (series often up to 46.1 µM), without a hit: at the highest dose activity, negative = inhibition, most hits filed as inhibitors; also: % is scaled to controls: 0 for no effect and ±100 for the full control effect; nearly all actives have a fitted effect of over 65% in size
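HEPG2 CAGA-GFP, 1000 cells/well; 2 h settle, 37 C; cpd via pin tool; TGF-b 500 pg/mL final; 18 h, 37 C; GFP imaging ex488/em500-530; %Activity normalised to -TGF-b and +DMSO controls; CRC fit, curve class.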
HT1080 IDH1KD tx = kills HT-1080 cells with IDH1 knockdown; HT-1080 IDH1 knockdown viability, ATP luminescence, 48 h; hit rate 2% among 360,000; Potency, µM (series often up to 46.1 µM), inactives show at the top dose activity, negative = toxicity, usual class: cytotoxic; AID 686971;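 also: 0% = DMSO wells and -100% = cell-free medium wells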
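% activity derives from luminescence (CellTiter-Glo), normalised to DMSO and no-cell wells. HT-1080-IDH1KD cells, 750/well, had 48 h compound exposure at 37 °C.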
HepG2 tox = HepG2 cytotoxicity, counter-screen for TGF-b inhibitors; HepG2 CAGA-GFP viability, ATP luminescence, 18 h; Potency, µM (series often up to 46.1 µM), for the others: at the top dose activity change, negative = cytotoxicity, most hits filed as cytotoxic; hit rate 0.76% among 410,000
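HepG2 CAGA-GFP cells (1000/well, DMEM with 1% FBS) received compound, then TGF-beta at 500 pg/mL final, and were incubated 18 hours at 37 degrees C. Viability was read by CellTiter-Glo luminescence. Media-only wells were set as complete cell-killing and DMSO as no toxicity.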
ATXN viability = reduces viability in counter-screen for ATXN expression inhibitors | AID 651635 | hit rate 0.49% among 400,000 | Potency, µM (titrated, usually from 56.7 µM), actives largely listed as cytotoxic | S2 cells (HEK-293 line with an ATXN2-luciferase reporter) viability, CellTiter-Fluor protease fluorescence, 24 h; also: nearly all actives have a fitted effect of over 40% in size
HT1080NT lethal = kills 2HG-producing HT-1080-NT fibrosarcoma cells | HT-1080-NT fibrosarcoma viability, CellTiter-Glo ATP luminescence, 48 h | Potency, µM (top dose mostly 46.1 µM), without a hit: top-dose activity, negative = less viability, most hits filed as cytotoxic | hit rate 1.6% among 360,000;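 also: NT is the 2HG producing partner of a matched IDH1 knockdown line; 0% = DMSO-treated cells and -100% = media-only wells without cells; nearly all actives have a fitted effect of over 55% in size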
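A 48-hour cytotoxicity screen used HT-1080-NT cells plated 2 hours before compound delivery. ATP-based CellTiter-Glo luminescence measured viability, normalized to DMSO and no-cell controls.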
ATXN2 expr inh = reduces ATXN2 reporter expression in HEK-293 cells. AID 1745845. hit rate 0.72% among 360,000. Potency, µM (doses to about 57 µM), inactives show at the top dose activity change, negative = inhibition, most hits filed as inhibitors. HEK-293 ATXN2-luciferase reporter, luminescence, 24 h; also: % is scaled to controls: 0 for no effect and ±100 for the full control effect; nearly all actives have a fitted effect of over 55% in size
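ATXN2-luciferase reporter cells (luciferase flanked by upstream and downstream ATXN2 gene portions) were treated 24 h at 37 °C with compounds at up to 57 uM. SteadyGlo luminescence gave expression; GF-AFC fluorescence gave viability.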
* marks the source's active call; other numbers are inactive results; i = inactive; u = inconclusive; x = no result given; ! = not confirmed by another sample; [ ] = remark or other dose. Rows were chosen to be rich in hits. Some 3.8% of all compounds tested hit in one or more screens of this group. Calls follow the shape of the dose curve; as a rule, active = well fitted curve in the direction sought with a large enough effect; inconclusive = small, poorly fitted or top-dose-only effect, or another doubt; inactive = no such curve, though single readings can be large; an effect the other way counts as inactive or inconclusive. Potency is read from the fitted curve at half-maximal effect.

SMILES	TGFb SMAD3 inh	HT1080 IDH1KD tx	HepG2 tox	ATXN viability	HT1080NT lethal	ATXN2 expr inh
CCC(=O)N1CCC1(C)C(=O)Nc1ccc2c(c1)OCO2 (stereo not drawn)	14µM*	5%	-16%	i	-1%	9%
N#CN=c1snc(-c2ccccc2)n1-c1ccc(Cl)cc1	0%	x	-3%	x	x	x
CCN(CC)CCOC(=O)c1ccc(Nc2c3c(nc4ccccc24)CCC3)cc1	u	x	-39%	20µM*	x	u
O=C(/C=C/c1ccc(O)cc1)c1ccccc1	-19%	-5%	-21%	i	-4%	33%
Cc1ccc(C(=O)O/N=C(\N)Cc2cccs2)cc1[N+](=O)[O-]	-1%	6%	-5%	i	-4%	15%
O=[N+]([O-])c1ccc(-[n+]2ccc3ccccc3c2)c([N+](=O)[O-])c1	5µM*	u	13µM*	11µM*	u	u
C[C@@H]1CN(Cc2ccc3c(c2)CN(Cc2cccn2-c2ccc(Cl)cn2)CCO3)C[C@H](C)O1	x	x	x	i	x	x
COc1cc2cc(-c3ccc(OC)c(OC)c3C)nc(N)c2cc1OC	u	1.3µM*	-41%	u	8.2µM*	-10%
CCOC(=O)CC(S(=O)(=O)c1ccccc1)S(=O)(=O)c1ccccc1	u	21µM*	-99%	u	u	x
CCOc1c(Br)cc(/C=C(\C#N)C(=O)NC2CC2)cc1OC	-25%	u	-33%	i	23µM*	-4%
COC(=O)c1c(-c2ccc(Cl)cc2)noc1N1CCN(c2cccc(C)c2C)CC1	7%	x	21%	i	x	3%
CC1CN(C(=O)N2c3ccccc3Sc3ccccc32)CC(C)O1 (stereo not drawn)	-29%	-27%	0%	i	-19%	36%
CC(C)NC(=O)N(C)C[C@H]1Oc2c(NC(=O)Nc3ccc(C(F)(F)F)cc3)cccc2C(=O)N([C@H](C)CO)C[C@@H]1C	u	-11%	-26%	u	-8%	-8%
Cc1nnc(N/N=C\c2ccc(-c3cccc(C(=O)O)c3)o2)n1N	10µM*	u	7.1µM*	i	-29%	u
CCOC(=O)c1cnc2ccc(C)cc2c1NCCc1ccc(OC)c(OC)c1	11µM*	x	-51%	i	x	-14%
C=C1C=C(C(F)F)n2ncc(C(=O)NCc3ccc(OC)cc3)c2N1	23%	x	6%	x	x	x
COc1ccc(Nc2c3ccccc3nc3ccccc23)cc1	u	12µM*	-36%	i	9.2µM*	u
Cc1cc(SCC(=O)N/N=C/c2ccc(O)cc2O)nc2ccccc12	-11%	u	-12%	i	u	13µM*
Cc1ccc(Cn2c(C(=O)O)c(CNC3CCCCCC3)c3ccc(C)cc32)cc1	u	x	-5%	i	x	-2%
CCOC(=O)c1nnc(-c2ccccc2)nc1Sc1c(Cl)cccc1Cl	10µM*	21µM*	-115%	u	u	u
O=C(COC(=O)/C=C/c1ccc(C(F)(F)F)cc1)Nc1ccc2[nH]c(=O)[nH]c2c1	-4%	-2%	3.5µM*	i	-13%	3%
CC(=O)Nc1nc2ccccc2n1Cc1ccc(Cl)cc1	u	16µM*	-27%	25µM*	u	18µM*
CC(C)(C)CC(C)(C)N=C1Nc2cc(Cl)c(Cl)cc2N[C@]12C[C@H]1CCCC(=O)N3CC[C@@H](C2)[C@@H]13	7.1µM*	x	-44%	x	x	x
Cc1cccc(CCNC(=O)c2ccc(CSCc3cccc(Cl)c3)o2)c1	u	x	-29%	i	x	-14%
CCOc1ccc(N2C(=O)c3[nH]nc(-c4ccccc4)c3C2c2ccc(O)c(OC)c2)cc1 (stereo not drawn)	u	x	-25%	u	x	u
SMILES	TGFb SMAD3 inh	HT1080 IDH1KD tx	HepG2 tox	ATXN viability	HT1080NT lethal	ATXN2 expr inh
CN1C(C(=O)Nc2ccc(C(=O)O)cc2)=C(O)c2ccccc2S1(=O)=O	-3%	-4%	5.6µM*	i	-15%	-2%
CCCc1cc2c(cc1NC(=O)c1ccccc1F)OCO2	28%	15%	32%	i	7%	0%
COc1ccc(NC(=O)C2Cc3c(-c4cccc(NC(C)=O)c4)ccnc3O2)cn1 (stereo not drawn)	u	u	-10%	i	u	2%
CCOC(=O)C1=C(N)Oc2cc(O)ccc2C1c1ccc(F)cc1F (stereo not drawn)	u	-4%	-53%	x	-9%	23%
O=C(N/N=C/c1ccccc1Cl)c1[nH]c2ccc(Br)cc2c1-c1ccccc1	84%	0.46µM*	-27%	i	0.52µM*	u
CCC(=O)N1c2ccc(S(=O)(=O)NCc3ccc(F)cc3)cc2CC1C (stereo not drawn)	0%	x	-1%	i	x	-10%
Cc1ccc(NC(=S)NNc2ccc([N+](=O)[O-])cc2S(=O)(=O)Nc2ccccc2C(=O)O)cc1C	u	-4%	-14%	32µM*	-5%	-7%
CC(=O)n1c2ccccc2c2ccccc21	-1%	3%	7%	i	8%	-4%
COc1ccccc1CNc1nc(Nc2ccc(C)cc2C)c2sccc2n1	u	23µM*	-49%	u	21µM*	u
Cc1ccc2[nH]c3c(NCCN4CCOCC4)ncnc3c2c1	-3%	-16%	2%	i	-8%	-23%
CCn1c(CC2C(=O)N(C)c3ccc(Br)cc32)nc2ccccc2c1=O (stereo not drawn)	u	x	-9%	x	x	x
O=C(CSc1nnnn1-c1ccccc1)Nc1ncc(Cc2ccccc2Cl)s1	4%	6%	-1%	i	10%	x
Cc1cc(C)cc(OCC(O)CN2CCC(CN3C(=O)c4cccc5cccc(c45)C3=O)CC2)c1 (stereo not drawn)	u	18µM*	20µM*	x	18µM*	20µM*
COc1ccc(CNC(=O)c2cccc3c(-c4cccc(C(N)=O)c4)coc23)cc1OC	-8%	5.8µM*	-31%	18µM*	u	32µM*
Cc1cc2c(c(-c3ccc4nc(C)ccc4c3)c1)OC(CNC(=O)Cc1ccn(C)c1)C2 (stereo not drawn)	x	x	x	i	x	x
O=C1CCN(CCc2ccccc2)CCN1[C@H](COc1ccccc1)c1ccccc1	10µM*	-10%	-27%	u	-3%	-19%
CSc1ccc(CNC(=O)Cn2c(-c3cccs3)cc3cc(F)ccc32)cc1	-9%	x	-35%	u	x	-16%
CC(C)(C)n1ncc2c(=O)n(Cc3ccccc3)cnc21	-15%	x	-19%	x	x	x
O=C(CC1Nc2cccc3cccc(c23)NC1=O)Nc1ccccc1 (stereo not drawn)	2%	-5%	-7%	i	-5%	-8%

Screening results deposited in PubChem BioAssay by National Center for Advancing Translational Sciences (NCATS).
